Assay outcomes (PubChem BioAssay)
FBW7 activator: human FBW7 E3 ligase activation, primary screen | Q969H0 | AlphaScreen FBW7–phospho-cyclin E peptide binding, activator screen | normalized activity (activation), % at 26.1 µM | 0.13% of 650,000 active; in the data active = normalized activity above about 1.9%;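 also: purified mutant Fbw7 with reduced substrate affinity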
Target sequence (Q969H0 whole entry, looked up): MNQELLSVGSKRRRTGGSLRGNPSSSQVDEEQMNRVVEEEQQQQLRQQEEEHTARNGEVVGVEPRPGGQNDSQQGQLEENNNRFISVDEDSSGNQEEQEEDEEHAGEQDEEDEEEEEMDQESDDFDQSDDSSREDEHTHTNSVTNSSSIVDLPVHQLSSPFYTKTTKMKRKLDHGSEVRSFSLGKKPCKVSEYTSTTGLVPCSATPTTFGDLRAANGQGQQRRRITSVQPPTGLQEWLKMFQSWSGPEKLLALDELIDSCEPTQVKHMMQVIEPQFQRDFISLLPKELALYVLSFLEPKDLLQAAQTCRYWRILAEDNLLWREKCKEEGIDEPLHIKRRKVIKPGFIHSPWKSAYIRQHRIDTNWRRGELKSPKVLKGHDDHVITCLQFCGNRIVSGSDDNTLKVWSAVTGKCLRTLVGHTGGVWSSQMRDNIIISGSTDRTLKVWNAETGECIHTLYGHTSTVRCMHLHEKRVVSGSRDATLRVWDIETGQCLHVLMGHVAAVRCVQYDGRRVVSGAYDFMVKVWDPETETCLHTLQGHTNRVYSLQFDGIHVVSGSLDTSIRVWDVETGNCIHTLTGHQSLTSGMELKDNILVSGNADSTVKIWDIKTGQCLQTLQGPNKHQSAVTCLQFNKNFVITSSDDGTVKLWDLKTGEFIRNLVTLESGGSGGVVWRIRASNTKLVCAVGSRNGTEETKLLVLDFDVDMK
MITF primary: blocks human microphthalmia-associated transcription factor. 0.91% of 650,000 active. AlphaScreen MITF homodimerization, bead proximity signal. O75030. inhibition, % at 2.6 µM; in the data active = inhibition above about 50%;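 also: 0% = vehicle wells with protein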
GPR151 ag: activates the human receptor GPR151; Q8TDV0; PathHunter beta-arrestin GPR151 cells, luminescence; activation, % at 11.2 µM; 1% of 650,000 active; AID 1508602; in the data active = activation above about 4.9%;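 also: 0% = median of compound wells and 100% = cells with positive control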
TEAD-YAP block: TEAD-YAP interaction inhibition; HEK-TIYL cells, TEAD-Gal4/YAP UAS-luciferase luminescence; inhibition, % at 9.12 µM; 1.4% of 640,000 active; AID 1259422; in the data active = inhibition above about 32%;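 also: 0% = median of test compound wells and 100% = reference inhibitor wells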
The depositor's hits bear a star. The list is not random: actives were taken first. Their share in the collection is about 3.5%.

Results for O=C1Cc2cc(C(=O)CCl)ccc2N1 ?
FBW7 activator: 0; MITF primary: 7; GPR151 ag: 2; TEAD-YAP block: 9

How did O=C(NCCOc1ccccc1)c1ccc2nc(Nc3ccncc3)sc2c1 do in these assays?
FBW7 activator: 0; MITF primary: -4; GPR151 ag: -1; TEAD-YAP block: -41

How did O=C(O)CCN(Cc1ccc(Cl)cc1)S(=O)(=O)c1ccc(Br)cc1 do in these assays?
FBW7 activator: 2.1*; MITF primary: 14; GPR151 ag: 1; TEAD-YAP block: -2

Results for COc1ccc(Nc2ccnc3c(-c4cccc(O)c4)cnn23)cn1 ?
FBW7 activator: 0; MITF primary: 13; GPR151 ag: -2; TEAD-YAP block: 25

Results for Cc1noc(/C=C/c2ccccc2F)c1S(=O)(=O)N1CCC(C(=O)NC(C)C)CC1 ?
FBW7 activator: 0; MITF primary: 6; GPR151 ag: 0; TEAD-YAP block: 5

Results for CC(C)(C)c1ccc(-c2cn(-c3ccccc3)c3[n+]2CCCS3)cc1 ?
FBW7 activator: 0; MITF primary: 4; GPR151 ag: 1; TEAD-YAP block: 84*

How did O=C1/C(=C/c2ccco2)SC(=S)N1NS(=O)(=O)c1ccccc1 do in these assays?
FBW7 activator: 0; MITF primary: 60*; GPR151 ag: 2; TEAD-YAP block: 8

Results for CC(C)N(C(=O)C[n+]1cccc(/C=N/O)c1)C(C)C ?
FBW7 activator: 0; MITF primary: 6; GPR151 ag: 1; TEAD-YAP block: -5

Results for CCc1cc(-c2onc(C)c2-c2ccc(OC)cc2)c(O)cc1OC ?
FBW7 activator: 0; MITF primary: 16; GPR151 ag: 0; TEAD-YAP block: 45*

How did COc1ccc(-c2nc3ccccc3s2)cc1OC(C)=O do in these assays?
FBW7 activator: 1; MITF primary: 20; GPR151 ag: -3; TEAD-YAP block: 58*

What do the screens show for `Brc1ccc(CSc2nn3cnnc3s2)cc1`?
FBW7 activator: 0; MITF primary: -10; GPR151 ag: 0; TEAD-YAP block: 53*

What do the screens show for `O=C(/C=C/Nc1ccc(F)cc1F)c1cccs1`?
FBW7 activator: 1; MITF primary: 30; GPR151 ag: 1; TEAD-YAP block: 73*

What do the screens show for `CCCCC(=O)NC(c1ccc(OC)cc1)c1ccc2cccnc2c1O` (stereo unspecified)?
FBW7 activator: -2; MITF primary: 41; GPR151 ag: 0; TEAD-YAP block: 80*

Results for Cc1ccc(C2C3=C(Nc4[nH]c(=O)[nH]c(=O)c42)c2ccccc2C3=O)cc1 (stereo unspecified) ?
FBW7 activator: 0; MITF primary: 16; GPR151 ag: 0; TEAD-YAP block: 39*

How did O=C(Nc1cccc(C(F)(F)F)c1)N[C@H]1C[C@H]2C(=O)N[C@H](Cc3ccccc3)C(=O)N2C1 do in these assays?
FBW7 activator: 0; MITF primary: 6; GPR151 ag: 0; TEAD-YAP block: 17

What do the screens show for `CC(=O)NCC1Cc2cccc(-c3ncccc3C)c2O1` (stereo unspecified)?
FBW7 activator: 0; MITF primary: 5; GPR151 ag: 2; TEAD-YAP block: 2

Results for Cc1cc(C)nc(-n2nc(C)cc2C)n1 ?
FBW7 activator: 0; MITF primary: 2; GPR151 ag: 0; TEAD-YAP block: -6

How did O=C(Oc1ccc(OC(=O)c2ccccc2)cc1)c1ccccc1 do in these assays?
FBW7 activator: 0; MITF primary: 0; GPR151 ag: 0; TEAD-YAP block: -4

Results for Cc1cc(=O)oc2c(CN3CCC(C)CC3)c(O)ccc12 ?
FBW7 activator: 0; MITF primary: 10; GPR151 ag: -1; TEAD-YAP block: 5

How did COc1ccc(CCNc2ncnc3nc(-c4c(C)noc4C)[nH]c23)cc1 do in these assays?
FBW7 activator: 0; MITF primary: 8; GPR151 ag: 0; TEAD-YAP block: 11

How did Cc1ccc(C(NC(=O)C2CCCCC2)c2ccc3cccnc3c2O)cc1 (stereo unspecified) do in these assays?
FBW7 activator: 0; MITF primary: 30; GPR151 ag: 2; TEAD-YAP block: 34*

What do the screens show for `Cc1cccc(-c2nnc(NC(=O)c3ccccc3F)s2)c1`?
FBW7 activator: 1.9*; MITF primary: 14; GPR151 ag: 0; TEAD-YAP block: -64

Results for COc1ccc(CN2CCCC(O)C2)cc1OC (stereo unspecified) ?
FBW7 activator: 0; MITF primary: 45; GPR151 ag: 1; TEAD-YAP block: 11

How did Cc1ccc(CCNC(=O)c2c(N)[nH]n3c(=O)c4ccccc4nc23)cc1 do in these assays?
FBW7 activator: 0; MITF primary: 4; GPR151 ag: -1; TEAD-YAP block: 35*

Results for CCOc1ccc(S(=O)(=O)Nc2cc(OC)ccc2OC)cc1 ?
FBW7 activator: 1; MITF primary: 14; GPR151 ag: -2; TEAD-YAP block: 63*

What do the screens show for `COC(=O)c1c(NC(=O)/C=C/C(=O)O)sc(Cc2ccccc2)c1C`?
FBW7 activator: 1; MITF primary: 2; GPR151 ag: -1; TEAD-YAP block: 36*

What do the screens show for `Cn1nc(CC(=O)NCC2COc3ccccc3O2)c2ccccc2c1=O` (stereo unspecified)?
FBW7 activator: 0; MITF primary: 11; GPR151 ag: 0; TEAD-YAP block: 36*

How did COc1ccccc1C(NC(C)=O)c1cc(Cl)c2cccnc2c1O (stereo unspecified) do in these assays?
FBW7 activator: 0; MITF primary: 3; GPR151 ag: 0; TEAD-YAP block: 3

What do the screens show for `O=C(Nc1ccc([N+](=O)[O-])cc1)c1ccc(N2C(=O)c3ccc([N+](=O)[O-])cc3C2=O)cc1`?
FBW7 activator: 0; MITF primary: 8; GPR151 ag: 0; TEAD-YAP block: -6

What do the screens show for `c1cc2c(cc1CN1CCc3nncn3CC1)OCO2`?
FBW7 activator: 0; MITF primary: 6; GPR151 ag: 2; TEAD-YAP block: -5

Results for COc1cc(Nc2ncnc3c2nc(-c2ccc4c(ccn4C)c2)n3C(C)C)cc(OC)c1OC ?
FBW7 activator: 0; MITF primary: 8; GPR151 ag: -1; TEAD-YAP block: 9

Results for O=C(Nc1ccc2[nH]ncc2c1)c1ccc(OC2CCN(Cc3ccccc3)CC2)nc1 ?
FBW7 activator: 0; MITF primary: 21; GPR151 ag: 1; TEAD-YAP block: 44*

What do the screens show for `Cc1onc(-c2ccccc2Cl)c1C(=O)Nc1ccc(F)c(Cl)c1`?
FBW7 activator: 0; MITF primary: -7; GPR151 ag: 1; TEAD-YAP block: -12

Results for Cn1c(CC(=O)NNC(=O)Cc2csc(-c3ccccc3)n2)nc2ccccc21 ?
FBW7 activator: 0; MITF primary: -2; GPR151 ag: -1; TEAD-YAP block: 10

How did CCOCCOC(=O)C1=C(C)NC2=C(C(=O)CC(c3cccs3)C2)C1c1cccs1 (stereo unspecified) do in these assays?
FBW7 activator: 0; MITF primary: -4; GPR151 ag: -1; TEAD-YAP block: 14

How did CC(C)N(CCNc1nc(-c2ccc(C(N)=O)cc2)nc2c1ncn2-c1ccsc1)C(C)C do in these assays?
FBW7 activator: 0; MITF primary: 12; GPR151 ag: -1; TEAD-YAP block: 61*
